This is an account of results in PubChem BioAssay.

The nature of test [1]: compounds altering viability of human ES cells (AID 493140).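 Also: cells exposed to compounds for four days before counting.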 As to conditions: human embryonic stem cell survival screen; stronger effect = higher value.
Test [2] can be described thus: viability loss with induced miR-34 in A549 – imaging, A549 dox-inducible miR-34, nuclei and caspase counts, primary screen (AID 1347080;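 active = compounds whose cell count with miR-34 switched on is under 0.7 times the count with it off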). As to conditions: A549 miR-34 inducible, Hoechst nuclei count, 48 h.
The nature of test [3]: P. berghei load reduction in hepatocytes – cell-based, HepG2, luciferase luminescence, HepG2 viability, primary screen (AID 624349; in the data active = parasite load remaining mostly below about 12%, no sharp cut-off; inactive = mostly above about 10%;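 also: 100% = mean of DMSO negative control wells on the same plate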). The settings on record: P. berghei liver stage in HepG2, luciferase luminescence, concentration not given here; parasite load remaining: stronger effect = lower value; viability: measured here: HepG2 viability without parasites.
The nature of test [4]: liver-stage malaria parasite load reduction – cell-based, known kinase inhibitor set, luminescence, hepatoma host viability (AID 624392).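 Also: infected cells incubated roughly two days before readout.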 As to conditions: Plasmodium liver stage in hepatoma cells, luciferase luminescence, concentration not given here; liver cell % of control: measured here: host liver cell viability; parasite % of control: stronger effect = lower value.
Test [5] can be described thus: compounds altering HSF1 focus formation in cells – imaging, Selleck Cancer Library (AID 1347162; in the data active = plate-normalised HSF1 focus index below about 0.46). The settings on record: human cells, HSF1 nuclear foci imaging, at 10 µM; SSMD: measured here: HSF1 foci SSMD mean; cell count: measured here: cell number; plate-normalised HSF1 focus index: stronger effect = lower value.
The nature of test [6]: chitosan synthesis blockers in C. neoformans – flow cytometry, Cibacron Brilliant Red staining (AID 1347148).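 Also: compound exposure lasted three days at 37 degrees C.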 The settings on record: Cryptococcus neoformans chitosan, stronger effect = lower value; at 10 µM unless noted.
Setting [7] is: stronger effect = lower value, cell number ratio, induced over uninduced.
The mark [8] stands for this setting: measured here: relative caspase fold change +Dox/-Dox.
[9] abbreviates: measured here: total cells with miR-34 induction, stronger effect = lower value.
The mark [10] stands for this setting: measured here: total cells without miR-34 induction.

Values joined by “and” are separate entries in the source; they are usually repeats but may differ in a detail not shown here. Identical values can stand only once. Active and inactive are the calls of the source. Unless noted, no rule for the calls is given here.

For the compound `CCCCCCCCCCCCCCCC(=O)OCC(COP(=O)(O)O)OC(=O)CCCCCCCCCCCCCCC` (stereo not drawn), the survival in test [1] is 95.5 (inactive). In addition, the fold change in test [2] (setting [7]) was 0.922 (inactive); in test [2] (setting [8]) it was 1.21. The cell count in test [2] (setting [9]) amounted to 5850; in test [2] (setting [10]), 6340.

Regarding `CCCCC[C@H](O)/C=C/[C@@H]1[C@H](C/C=C\CCCC(=O)O)[C@@H](O)C[C@H]1O`, in test [1], the survival was 105 (inactive). Also, the fold change in test [2] (setting [7]) is 0.908 (inactive) and 0.973 (inactive); in test [2] (setting [8]), 1.37 and 1.68. Also, the cell count in test [2] (setting [9]) was 6000 and 5340; in test [2] (setting [10]), 6610 and 5490.

With `CCCCCCCC/C=C\CCCCCCCC(=O)OCC(CO)OC(=O)CCCCCCC/C=C\CCCCCCCC` (stereo not drawn), in test [1], the survival was 88.4 (inactive). Further, the fold change in test [2] (setting [7]) is 1.01 (inactive); in test [2] (setting [8]), 1.34. Moreover, the results for the cell count in test [2] (setting [9]) and in test [2] (setting [10]) were 5020 and 4970, respectively.

Turning to `CCCCCCCCCCCCCCC[C@@H](O)[C@H](CO)NC(=O)CCCCCCC`, the survival in test [1] was 84.9 (inactive). Besides, the fold change in test [2] (setting [7]) was 0.925 (inactive); in test [2] (setting [8]), 1.41. The cell count in test [2] (setting [9]) came out at 5910; in test [2] (setting [10]), 6390.

As to `C[N+]1(C)CCC[C@H]1C(=O)[O-]`, the survival in test [1] is 11.7 (inactive). The parasite load remaining in test [3] was 174% (inactive) and 67% (inactive). In addition, in test [3], the viability is 106% and 78.6%. The fold change in test [2] (setting [7]) is 0.876 (inactive); in test [2] (setting [8]), 1.44. Moreover, the results for the cell count in test [2] (setting [9]) and in test [2] (setting [10]) were 8860 and 10100, respectively.

Turning to `COc1cc2c(cc1OC)-c1[nH]nc(Nc3cccc(F)c3)c1C2`, the parasite load remaining in test [3] is 37% (inactive). In addition, the viability in test [3] is 81.5%. The figures for the fold change in test [2] (setting [7]) and in test [2] (setting [8]) were 1.05 (inactive) and 1.72, respectively. Also, the cell count in test [2] (setting [9]) came out at 1160; in test [2] (setting [10]), 1100.

For `O=C(O)C1(O)C[C@H](O)C(O)[C@@H](O)C1` (stereo partly drawn), the parasite load remaining in test [3] was 88.4% (inactive). Besides, the viability in test [3] came to 72.5%. Further, the figures for the fold change in test [2] (setting [7]) and in test [2] (setting [8]) were 0.922 (inactive) and 0.931, respectively. Besides, the cell count in test [2] (setting [9]) is 8930; in test [2] (setting [10]), 9680.

Consider `Clc1cnccn1`, for which, in test [1], the survival was 4.25 (inactive). Moreover, the parasite load remaining in test [3] was 81.6% (inactive). In addition, the viability in test [3] was determined as 71.5%. Besides, the fold change was 0.949 (inactive) in test [2] (setting [7]) and 0.524 in test [2] (setting [8]). The values for the cell count in test [2] (setting [9]) and in test [2] (setting [10]) were 9270 and 9770, respectively.

With `CC(C)=CCC/C(C)=C/CC1=C(C)C(=O)c2ccccc2C1=O`, the parasite load remaining in test [3] was 76.4% (inactive). In test [3], the viability is 75.8%. For the same compound, the fold change in test [2] (setting [7]) is 0.983 (inactive); in test [2] (setting [8]), 0.847. The cell count in test [2] (setting [9]) turned out to be 6780; in test [2] (setting [10]), 6900.

In the case of `CCC(=O)OC1(C(=O)CCl)[C@@H](C)C[C@H]2[C@@H]3CCC4=CC(=O)C=C[C@]4(C)[C@@]3(F)[C@@H](O)C[C@@]21C` (stereo partly drawn), in test [1], the survival was 2.5 (inactive). Besides, the parasite load remaining in test [3] was 141% (inactive). Further, the viability in test [3] worked out at 94.7%. The fold change was 0.789 (inactive) in test [2] (setting [7]) and 1.5 in test [2] (setting [8]). In addition, the cell count was determined as 5850 in test [2] (setting [9]) and 7420 in test [2] (setting [10]).

For the compound `C[C@H]1c2cccc(O)c2C(O)=C2C(=O)C3(O)C(O)=C(C(N)=O)C(=O)[C@@H](N(C)C)[C@@H]3[C@@H](O)[C@@H]21` (stereo partly drawn), in test [1], the survival was 3.25 (inactive). The parasite load remaining in test [3] was 62.9% (inactive). Further, the viability in test [3] was 97.2%. Moreover, the fold change was 0.641 (active) in test [2] (setting [7]) and 1.76 in test [2] (setting [8]). Besides, the cell count in test [2] (setting [9]) was 4060; in test [2] (setting [10]), 6330.

As to `CCC(NC(C)C)C(O)c1ccc(O)c2[nH]c(=O)ccc12` (stereo not drawn), the parasite load remaining in test [3] was 40.1% (inactive). The viability in test [3] turned out to be 98.2%. For the same compound, the fold change in test [2] (setting [7]) is 0.908 (inactive); in test [2] (setting [8]), 1.47. Further, the cell count in test [2] (setting [9]) came to 11700; in test [2] (setting [10]), 12900.

Regarding `CC(C)(C)n1nc(Cc2cccc3ccccc23)c2c(N)ncnc21`, in test [3], the parasite load remaining is 40.9% (inactive). For the same compound, the viability in test [3] was 75%. The fold change in test [2] (setting [7]) was 1.05 (inactive); in test [2] (setting [8]) it was 1.15. In addition, the results for the cell count in test [2] (setting [9]) and in test [2] (setting [10]) were 5260 and 5010, respectively.

For `OCCN1C[C@@H](O)[C@@H](O)C(O)C1CO` (stereo partly drawn), the parasite load remaining in test [3] was 147% (inactive) and 57.2% (inactive). Also, the viability in test [3] was 86.4% and 111%. Moreover, the fold change in test [2] (setting [7]) was 0.903 (inactive); in test [2] (setting [8]) it was 5.56. In addition, the figures for the cell count in test [2] (setting [9]) and in test [2] (setting [10]) were 12600 and 14000, respectively.

Regarding `CCCCCCCCCC(=O)OCC(CO)OC(=O)CCCCCCCCC` (stereo not drawn), the survival in test [1] is 93.4 (inactive). The fold change in test [2] (setting [7]) is 1.02 (inactive); in test [2] (setting [8]), 0.801. The cell count is 4940 in test [2] (setting [9]) and 4860 in test [2] (setting [10]).

Consider `c1ccc(-c2[nH]ncc2-c2ccnc3ccccc23)nc1`, for which, in test [4], the liver cell % of control turned out to be 101% and the parasite % of control was 63.9% (inactive).

In the case of `COC(=O)[C@H](CCCN=C(N)N)NS(=O)(=O)c1ccc(C)cc1`, in test [5], the SSMD came out at 1.44, the cell count turned out to be 7120 and the plate-normalised HSF1 focus index was 1.08 (inactive).

For the compound `COc1c/c(=C2/C=c3ccccc3=N2)[nH]/c1=C\c1[nH]c(C)cc1C`, in test [5], the SSMD is -6.15, the cell count stood at 7490 and the plate-normalised HSF1 focus index is 0.614 (inactive).

For `Nc1ncnc2c1c(I)cn2C1OC(CO)C(O)C1O` (stereo not drawn), the survival in test [1] was 7.5 (inactive). Moreover, the fold fluorescence in test [6] is 3.83 [at 127.5 µM] (inactive).

Regarding `CC[C@@H](CO)Nc1nc(NCc2ccccc2)c2ncn(C(C)C)c2n1`, in test [3], the parasite load remaining is 32.6% (inactive) and the viability turned out to be 67.3%. Also, the fold fluorescence in test [6] was 9.95 [at 141.1 µM] (inactive).

`CCCCOc1cc(C[C@H]2CNC(=O)N2)ccc1OC`: in test [6], the fold fluorescence was 8.15 [at 179.6 µM] (inactive).

For `CCCCC[C@@H](O)/C=C/[C@H]1[C@H](CCCCCCC(=O)O)C(=O)C[C@@H]1O`, the fold fluorescence in test [6] was 4.03 (inactive).

For `CC(=O)OCO[C@H](c1ccc2ccccc2c1)P(=O)(OCOC(C)=O)OCOC(C)=O`, the fold fluorescence in test [6] is 4.04 [at 110 µM] (inactive).

As for `CCCCCCCCCCCCCCCCCCOC[C@@H](COP(=O)([O-])OCC[N+](C)(C)C)OC(C)=O`, in test [6], the fold fluorescence was 3.94 (inactive).

`CCCCCCCCCCCCCC[C@H](F)C(=O)O`: in test [6], the fold fluorescence is 6.01 (inactive).

Turning to `C/C=C/C/C=C/CCC(=O)[C@@H]1O[C@@H]1C(N)=O`, the fold fluorescence in test [6] is 8.37 [at 223.9 µM] (inactive).
